Hedgehog inh = blocks Sonic Hedgehog signaling; 22,000 compounds, 2.1% hits; inhibition, % (concentration not given with the values); Shh-LIGHT2 Gli-luciferase reporter, 30 h;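 active = mean inhibition across valid replicates above about 65%, limit read from the data; inconclusive = mean under the limit, yet half or more replicates past it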;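 note: pathway switched on by Shh-conditioned medium diluted 1 in 25 in low serum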
PD-1 reverse act = reversal of PD-1 mediated T-cell inhibition. AID 2316. primary human CD4 T cells, PD-L1 beads, CellTiter-Glo 96 h. 29,000 tested, under 10 active. activation, % (test concentration not listed); call rule not given here;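 note: 0% = median vehicle wells and 100% = positive control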
MITF inh = inhibitors of MITF. inhibition, % (test concentration not listed). 37,000 compounds, 0.28% hits. TRPM1 promoter luciferase, luminescence, 24 h; in the data active = inhibition above about 85%; inconclusive = no clear call, values can overlap the other calls; inactive = below about 68%;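 note: human melanocyte line stably carrying TRPM1 promoter luciferase reporter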
YB-1 expr inh = YB-1 expression inhibition; U2OS, qRT-PCR YB-1 vs CDIP delta delta Cp, 16 h; hits give high values; zero = DMSO, each unit about twofold; delta delta Cp (YB-1 minus CDIP) (test concentration not listed); 30,000 compounds, 0.37% hits; AID 434959;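 active = delta delta Cp rounded down to an integer at or above 3, about 3 SD of DMSO wells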;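 note: higher means less YB-1 transcript or more CDIP transcript relative to DMSO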
NOMO-1 viab = STK33 inhibitor candidate reducing NOMO-1 cell viability. NOMO-1 AML viability, CellTiter-Glo luminescence, 72 h. inhibition, % (concentration not given with the values). 37,000 compounds, 7.5% hits; in the data active = inhibition above about 80%; inconclusive = no clear call, values can overlap the other calls
* hit, by the source's call; ? = inconclusive; · = no result shown. Most compounds without a hit are left out; they make up all but 7.4% or so of the library.

SMILES	Hedgehog inh	PD-1 reverse act	MITF inh	YB-1 expr inh	NOMO-1 viab
Cc1ccc(C)c(OC(=O)CS(=O)c2ccccc2[N+](=O)[O-])c1 (centres undefined)	·	-2	23	·	120*
COc1c(O)cc2c(c1O)C(=O)OC(C)C2Oc1cc2c(c(O)c1OC)C(=O)OC(C)C2O (centres undefined)	22	·	·	0.31	·
COc1ccc(CCNC(=O)c2nn3c(C(F)(F)F)cc(-c4ccccc4)nc3c2Cl)cc1OC	·	0	31	·	50
C[C@@H]1CN([C@H](C)CO)C(=O)c2cccc(NC(=O)CCCCCC(=O)Nc3ccccc3N)c2O[C@@H]1CN(C)Cc1ccc(-c2ccccc2)cc1	·	0	4	0.022	126*
CNc1cc2ncnc(Nc3cccc(Br)c3)c2cc1N	57	6	-5	-15	97*
CSC1=N/C(=C\c2ccc(Cl)cc2)C(=O)N1CCc1c[nH]c2ccccc12	32	-1	2	-0.094	85*
C[C@@H]1CCCCO[C@@H](CN(C)S(=O)(=O)c2cccs2)[C@@H](C)CN([C@H](C)CO)C(=O)c2cc(NC(=O)Cc3ccccc3)ccc2O1	0	-2	10	-0.16	14
O=C(NC(Cc1cc(=O)[nH]c2ccccc12)C(=O)O)c1ccc(Cl)cc1 (centres undefined)	-7	·	12	0.11	9
C[C@@H]1CN([C@H](C)CO)C(=O)c2cccc(NC(=O)Nc3ccc(F)cc3)c2O[C@H]1CN(C)Cc1ccc2c(c1)OCO2	0	-5	11	-0.53	97*
C[C@H]1CN([C@@H](C)CO)C(=O)c2cc(NC(=O)NC3CCCCC3)ccc2O[C@@H]1CN(C)Cc1ccc2c(c1)OCO2	-8	1	-6	0.12	26
C[C@@H]1CN([C@H](C)CO)C(=O)c2cccc(NS(=O)(=O)c3ccccc3)c2O[C@@H]1CN(C)Cc1ccc(C(=O)Nc2ccccc2N)cc1	·	-1	17	-0.28	128*
O=C(NCc1ccc(F)cc1)[C@@H]1C[C@@H]2C(=O)N3CCC[C@H]3C(=O)N2[C@@H]1c1cccc(OCCO)c1	·	·	·	0.24	·
COc1ccc(C(=O)COC(=O)CN2C(=O)C3CC=CCC3C2=O)cc1 (centres undefined)	-15	1	-9	-0.23	31
C[C@@H]1CN([C@H](C)CO)C(=O)c2cccc(NS(=O)(=O)c3ccccc3)c2O[C@H]1CN(C)CC1CC1	7	·	-20	0.11	14
C(=NCc1ccco1)c1cn(-c2ccccc2)nc1-c1ccccc1	-90	-5	-8	-0.19	105*
CCN(CC)CCNc1ccc(CO)c2sc3ccccc3c(=O)c12	?	·	20	0.62	102*
C[C@H]1CN([C@@H](C)CO)C(=O)Cc2cc(NS(=O)(=O)c3ccc(F)cc3)ccc2O[C@@H]1CN(C)Cc1ccc(Cl)c(Cl)c1	13	-2	16	0.049	57
C[C@@H]1CN([C@H](C)CO)C(=O)c2cc(NC(=O)Cn3cnnn3)ccc2O[C@H]1CN(C)Cc1ccc(C(=O)Nc2ccccc2N)cc1	·	-1	-2	0.006	5
C[C@H](CO)N1C[C@H](C)[C@H](CN(C)C(=O)Nc2ccc(F)cc2)Oc2ccc(NC(=O)Nc3ccc(C(F)(F)F)cc3)cc2CC1=O	19	·	-2	-0.24	45
CCOC(=O)c1c(NC(=S)Nc2nc(C)cc(C)n2)sc2c1CCCCCC2	·	·	-5	·	26
C[C@H](CO)N1C[C@H](C)[C@@H](CN(C)S(C)(=O)=O)Oc2c(cccc2N(C)C)C1=O	·	0	12	0.085	9
Cc1ccc(S(=O)(=O)Nc2ccc3c(c2)C(=O)N([C@@H](C)CO)C[C@H](C)[C@@H](CN(C)Cc2ccc(-c4ccccc4)cc2)O3)cc1	·	0	3	0.19	59
C[C@@H]1CN([C@H](C)CO)C(=O)Cc2cc(NC(=O)Nc3cccc4ccccc34)ccc2O[C@@H]1CN(C)Cc1ccc(-c2ccccc2)cc1	20	-3	0	-0.1	94*
Cc1ccc(N=Cc2cc3ccccc3nc2Cl)cc1Cl	89*	-4	16	0.14	114*
C[C@@H]1CN([C@@H](C)CO)C(=O)Cc2cc(NC(=O)Nc3ccc(C(F)(F)F)cc3)ccc2O[C@@H]1CN(C)Cc1ccc(C(=O)Nc2ccccc2N)cc1	·	-3	21	-0.26	127*
SMILES	Hedgehog inh	PD-1 reverse act	MITF inh	YB-1 expr inh	NOMO-1 viab
COc1ccc(S(=O)(=O)Nc2ccc3c(c2)C(=O)N([C@@H](C)CO)C[C@@H](C)[C@@H](CN(C)Cc2ccc(-c4ccccc4)cc2)O3)cc1	11	-2	48	0.078	91*
O=C(NO)c1cccc(C(=O)N/N=C/C(Br)=C/c2ccccc2)c1	·	·	·	0.16	·
COc1ccc(CN(C)C[C@H]2Oc3c(NC(=O)Nc4ccc(C(F)(F)F)cc4)cccc3C(=O)N([C@H](C)CO)C[C@H]2C)cc1	13	-5	-6	1.3	95*
Cc1noc(C)c1S(=O)(=O)Nc1ccc2c(c1)CC(=O)N([C@@H](C)CO)C[C@H](C)[C@H](CN(C)Cc1ccc(Cl)c(Cl)c1)O2	30	-4	-6	0.083	?
CCn1c2ccccc2c2cc(CNCCc3ccc(Cl)cc3)ccc21	17	-11	31	-0.24	113*
C[C@H]1CN([C@@H](C)CO)C(=O)Cc2cc(NC(=O)Nc3ccc(C(F)(F)F)cc3)ccc2O[C@H]1CN(C)S(=O)(=O)c1ccc(F)cc1	-1	-3	46	-0.16	115*
O=C(CC1(O)C(=O)N(C/C=C/c2ccccc2)c2ccccc21)c1ccccn1 (centres undefined)	·	-6	-15	·	123*
C[C@H](CO)N1C[C@H](C)[C@H](CN(C)Cc2ccccc2)Oc2ccc(NC(=O)Nc3ccccc3)cc2CC1=O	19	·	-6	0.094	63
O=C(O)c1cccc(COc2ccc(CO)cc2Cl)c1	·	2	89*	·	30
O=C(NCc1ccco1)c1cccc(S(=O)(=O)N2CCCCC2)c1	·	·	-10	·	33
COc1ccc([N+](=O)[O-])cc1NC(=O)CCC1COc2ccccc2O1 (centres undefined)	·	0	3	·	1
CC(=O)Nc1ccc(NC(=O)CN(C)S(=O)(=O)c2ccc(Br)cc2)cc1	·	2	-11	·	28
C[C@@H]1CN([C@H](C)CO)C(=O)c2cccc(NS(=O)(=O)c3ccc(Cl)cc3)c2O[C@@H]1CN(C)C(=O)Nc1ccccc1	-6	-1	2	0.18	17
COC(=O)c1ccc(NC(=O)CCC(=O)c2ccc(C)cc2C)cc1	·	·	0	·	6
C=CC[C@@]12N=C(c3ccc(OCCCO)cc3)O[C@@H]1c1ccccc1CN(Cc1ccccc1)C2=O	·	·	·	-0.44	·
